# According to the supplement of paper PMC11417369:
# In all, about 25,000 sequences were measured (“ln(normalized median fluorescence intensity)”: median about 6.7, highest 2% from about 10 on). For the sample, the highest values were picked, then their nearest neighbours and some sequences at random.
# Tested on: PfHDP1 homeodomain (GST-tagged)
# Test: gcPBM binding intensity (ln(normalized median fluorescence intensity)); higher = stronger DNA binding
# In short: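 GST-tagged P. falciparum DNA-binding domains, expressed in E. coli (about 25 μg on average), were applied for 1 h to an Agilent 4 × 180k array of primer-extended double-stranded 36-bp intergenic genomic probes plus negative controls. The binding buffer was 1× PBS with 1% milk, 0.2 mg/ml BSA, 0.5% salmon testes DNA and 0.03% Triton X-100. Bound protein was detected with Alexa488 anti-GST antibody and scanned at 488 nm. Binding intensity is the highest Masliner-normalised natural-log median intensity across replicate spots of either probe orientation.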
row,Sequence,gcPBM binding intensity (ln)
1,TATAATATATTTTAATGTACGTACATCCCGATTAAT [XGTACX_site7651],6.63
2,ATATATATAACAAAAGTGCATTAAGGGGATGCTATA,8.66
3,ATAACTAAATGATATTGTACAAAATAATTATATATT [XGTACX_site1331],6.38
4,AAAAAAATATATATATATATATATATATTATATATG [GTGCAC_negctrl_site654],6.87
5,TTATTTAAATATTGATGTACTCTCCTTATTATAATA [XGTACX_site1240],6.76
6,ATATCAAACTAGAATGTGCGCATGCATTCAAGTTTT,6.54
7,TTTTAAATATGCCATACACACTACTCTATAATAAAT [CACACA_site6987],6.56
8,ATTTAACAACTTCAAACACACAATATAGATTTATAT [CACACA_site7067],6.6
9,TTCTTAATATTGCATGCACACTATATAATAATTGAA [CACACA_site4720],9.18
10,AATTTTATTCATTGAGCACACAAAATAAATTATCAA [CACACA_site9079],6.73
11,TTTGTCTGCATACGCACACACGTGTACCATCTTATG [CACACA_site4784],7.89
12,TTAATACATATATATATATTATATATATATATATAT [TGCATGCA_negctrl_site177],8.89
13,GCTTTTGTCATGTGCACACACGTATATATTATATAT [CACACA_site6146],11.5
14,ATATAAACACTGAATGCATGCACATATATATATATA [TGCATGCA_site940],9.37
15,AAATATAATATATGCACACATACATACATATATATA [CACACA_site104],10.3
16,AAAAAAAAAAAATGCACACATATATTTCCATATACA [CACACA_site1471],9.96
17,TATATTATTCATTAAGCACACATTATTTTTATAATA [CACACA_site6056],6.36
18,TAAGATATAAAAAATGTGCACATTAAAGTATTAATT,10.5
19,AATAATATTTATTTTTGTACATATGTGCATTATAAA [XGTACX_site3682],11.2
20,AATAAAAAAAAATGCACACATATATATATATATATA [CACACA_site2421],9.87

row,Sequence,gcPBM binding intensity (ln)
1,TATATTTTATATATGGTGCAACTTTTATTTAAATAA,10.7
2,TTATATTTATAAAATTGTATACCCCTTCTAACTTTC [CACACA_negctrl_site250],6.7
3,CTTTGTAGTATATTAACACACAACTGTTTATAATAT [CACACA_site6038],6.53
4,TATAAACCTTTTTGCACGCACACAAAAAAAAAATAA [CACACA_site168],9.61
5,AAATAATATAAATACACACACACATATATAAATACA [CACACA_site4465],7.06
6,AAAATATAATATAATGCACACATAAAAAAAAAAAAA [CACACA_site7989],9.84
7,CATATACAGAAACACACACACACATAAATAAATATA [CACACA_site1343],6.84
8,TTTTTTTTTATGTGCACACAAAAGATGCTTATATTT [CACACA_site2348],11.2
9,ATCTTATATATACGTTGTACTACAGGATATGTCATA [XGTACX_site5734],6.63
10,AGTATATATTATATATATATATATATATTATATATG [TGCATGCA_negctrl_site99],6.59
11,GTATATATATATATATGCAAATGTATAAATCTACAT [CACACA_negctrl_site546],7.32
12,CCTTTCCTTTTATAAGTGCATATAACAAATGTATAC [GTGCAC_site9872],8.03
13,ATTTAAGATTTAATCACACACATATATATTATATAC [CACACA_site2907],6.55
14,ATTTTATGAAATGTTGCACACAAAAAACAACATGTT [CACACA_site8408],9.69
15,GTTAAAATTGGGGACGCATGTTCCTTTCCTTTTTTT [TGCATGCA_site1002],5.83
16,TATTTTTAACAGTGCACACATAACTTAATTATATGT [CACACA_site2194],9.55
17,ATTATATATATATATACACACACACCCTAAAAATAT [CACACA_site8463],7.22
18,AAGCCTTAAAAGGAAAGTACGTATATATATATATAT [XGTACX_site8559],9.48
19,TTTTTTTCTTCTTTTCTCTTAAAAATATTGAATATT [CACACA_negctrl_site1762],6.28
20,TGTGTGTGTATATGTGTGCACATATAAAATAGAAGA [GTGCAC_site9714],10.5

row,Sequence,gcPBM binding intensity (ln)
1,ACATTAACATTGTTGGTGCAAAATTAATATGTTTTT [GTGCAC_site9673],10.7
2,TAGGTACATAAATTGGTGCAAAGTGTACATATATAT,10.8
3,TAAATTATATTATGCACACTTAAAAATATATTTAAC [CACACA_site3512],9.29
4,TTTTGGCTGATCAGATTTAACAAAAAAAAAAAAAAA [CACACA_negctrl_site671],6.06
5,AAAAATAAAAGGTGTGCACACAAAAATATATATATA [CACACA_site8507],10.7
6,AAAAAAAAAAGACACACACACAAAAAAAGATATATA [CACACA_site6645],6.58
7,AAAAAATATAGATGCACACACAAAAAAACAAATTAA [CACACA_site6718],8.71
8,TTTATAAAATTTATTGCACACAATTATTTTATAATT [CACACA_site2489],9.98
9,TATGTATAAATATATGCACACATATATATATTTATA [CACACA_site9150],9.35
10,TACAATAAGGATAAGTGTACATATGTGCATACATAT [XGTACX_site7188],10.6
11,CAATGTTAATATAATACACACAATATGTATTTGTCT [CACACA_site1162],6.8
12,TACGTAATAATATGCACACAAATAAACTTTATAAAT [CACACA_site3501],9.89
13,TTTTGAAACATATGATGTACACGAACATTTAAAAAA [XGTACX_site474],6.6
14,AAAAAAAAAAAAAACACACACACACCCATAAATATA [CACACA_site151],6.87
15,TAATATAATGATGCAGTGCATATGTTAAAATGAAAA,8.68
16,GAAATTTGTTATTGCACACAAATTTTTCTTTTTTTA [CACACA_site2339],9.6
17,TACCAAAAAAAAAAAAATAAAAATAAAAAAAAAAAT [CACACA_negctrl_site1714],6.27
18,TTTTGTTATAAATAATGTACATATTTATTTAAAATT [XGTACX_site6610],6.25
19,AAGACAAATTTTACATGTACAAATATATTACATATA [XGTACX_site7060],6.83
20,AAAATTAAACTCACACCACACACAAAAAAAAAAAAA [CACACA_site8131],6.32
